High-throughput results deposited in PubChem by National Center for Advancing Translational Sciences (NCATS).
A selection: hits, their analogues and other compounds. The true share with any hit is near 21%.
CHX counter: Cycloheximide Counterscreen for Small Molecule Inhibitors of Shiga Toxin | cell reporter, cycloheximide protein synthesis inhibition counterscreen | max response, % | 12% of 300,000 active | AID 2314, 2010; in the data active = max response mostly above about 13%, no sharp cut-off; inactive = mostly below about 14%; note: read at 38.3 µM for the half of the compounds with a filed dose
Pf growth 48h: Primary qHTS for delayed death inhibitors of the malarial parasite plastid, 48 hour incubation; P. falciparum luciferase growth in erythrocytes, 48 h; Potency, µM (top dose mostly 28.7 µM), actives largely listed as inhibitors; 5.9% of 310,000 active; AID 504832, 2011
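Luminescence readout; reporter = integrated firefly luciferase in P. falciparum. RBC culture at 2% hematocrit, 0.1% parasitemia final, 37 C/5% CO2; decreased signal taken as growth inhibition.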
Pf growth 96h: Primary qHTS for delayed death inhibitors of the malarial parasite plastid, 96 hour incubation | P. falciparum luciferase reporter growth, 96 h | Potency, µM (series often up to 28.7 µM), usual class: inhibitors | 6.9% of 320,000 active
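Cell-based qHTS: luciferase-tagged P. falciparum in erythrocytes (2% hematocrit, 0.05% parasitemia final) incubated with compounds for 96 hours, 37 C, 5% CO2; luciferase detection reagent then added and luminescence measured.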
FBPA Giardia inh: qHTS Assay for Inhibitors of Fructose-1,6-bisphosphate Aldolase from Giardia Lamblia; purified Giardia FBPA; A8B2U2; Potency, µM (series often up to 59.6 µM), most hits filed as inhibitors; AID 2451, 2010; 0.71% of 290,000 active; note: nearly all actives have a fitted effect of over 55% in size
Target sequence (A8B2U2 whole entry, looked up): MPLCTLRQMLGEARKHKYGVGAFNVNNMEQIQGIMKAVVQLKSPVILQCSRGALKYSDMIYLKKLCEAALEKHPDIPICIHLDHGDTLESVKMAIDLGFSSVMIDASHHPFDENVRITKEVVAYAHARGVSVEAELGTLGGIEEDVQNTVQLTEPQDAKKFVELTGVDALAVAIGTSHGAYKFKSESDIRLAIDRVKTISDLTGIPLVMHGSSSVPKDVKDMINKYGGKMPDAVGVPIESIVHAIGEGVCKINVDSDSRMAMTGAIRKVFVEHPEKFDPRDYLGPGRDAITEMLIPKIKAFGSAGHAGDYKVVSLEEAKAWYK
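40 nM FBPA preincubated 10 min at RT with compound (up to 57.5 uM final), then substrate plus GAPDH/TPI/NAD/arsenate coupling and diaphorase/resazurin added. Fluorescence read after 20 min at RT, 525/598 nm.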
Shiga toxin inh: A qHTS for Small Molecule Inhibitors of Shiga Toxin. AID 2315, 2010. inhibition, % at 38.7 µM. Vero cells, Shiga toxin protein synthesis inhibition reporter. 9.2% of 290,000 active; in the data active = inhibition mostly above about 28%, no sharp cut-off; inactive = mostly below about 43%
NS1 function inh: qHTS Assay for Inhibitors of Influenza NS1 Protein Function | Potency, µM (titrated, usually from 46.1 µM) | 0.4% of 270,000 active | AID 2326, 2010; calls by dose curve; note: actives are rising curves; nearly all actives have a fitted effect of over 50% in size
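Recovery from NS1-induced slow growth read by OD600 in budding yeast switched to galactose assay medium (pH 6.0, -URA) at 1:100 dilution. Compound 23 nl per well; the matching strain lacking NS1 serves as control.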
Of the large screens only hits and unclear results are named; the others gave an inactive call. Unless noted, calls come from the whole dose curve; as a rule, active = well fitted curve in the direction sought with a large enough effect; inconclusive = small, poorly fitted or top-dose-only effect, or another doubt; inactive = no such curve, though single readings can be large; an effect the other way counts as inactive or inconclusive.

CCn1cnc2c1c(=O)n(CC(=O)Nc1cc(C)on1)c(=O)n2Cc1ccccc1	Pf growth 48h inconclusive, Pf growth 96h inconclusive
COc1cc(C(=O)NCC(C)C)cc(OC)c1OC	none (no result: Pf growth 48h)
CCc1cccc2cc(C(O)CNC(C)(C)C)oc12 (stereo unspecified)	none (no result: Pf growth 48h, Pf growth 96h, NS1 function inh)
CCCn1c(SCC#N)nc2c(c1=O)C1(CCCC1)Cc1ccccc1-2	Pf growth 96h 4.7µM
CCn1cc([N+](=O)[O-])c(C(=O)N2CCN(C(=O)c3ccco3)CC2)n1	none
CC(C)c1ccc(NC(=S)Nc2cccc3ccccc23)cc1	CHX counter 54.8, Pf growth 48h inconclusive, Shiga toxin inh 98.4
CC(C)n1nnnc1SCC(=O)N1CCOCC1	Pf growth 96h 13µM
CCCNC(=S)N1CCN(c2nc(-c3cccc(OC)c3)cs2)CC1	CHX counter 13, Pf growth 48h inconclusive, Pf growth 96h inconclusive, FBPA Giardia inh inconclusive
O=C(CCc1ccccc1)NNC(=O)c1ccco1	Pf growth 96h inconclusive
Cc1ccc(NC(=O)COC(=O)CN2C(=O)COc3ccccc32)cc1	none (no result: Pf growth 48h)
CCN(CC)C(=O)CSc1nc2ncccc2[nH]1	Pf growth 96h 12µM
Cc1cccc(NC(=O)Nc2cnccn2)c1	none
COc1ccc(-c2cc3nc(C)c(CCC(=O)N4CCCCC4)c(C)n3n2)c(OC)c1	none (no result: CHX counter, Pf growth 48h, Pf growth 96h, FBPA Giardia inh, Shiga toxin inh)
CCOC(=O)C1(CC2CCCCO2)CCN(Cc2ccc(OC)cc2F)CC1 (stereo unspecified)	none
CCOC(=O)CC1(NC(=O)C2CCC(=O)N(Cc3ccccc3OC)C2)CCCCC1 (stereo unspecified)	Pf growth 48h inconclusive, Pf growth 96h inconclusive (no result: FBPA Giardia inh)
CCC(=O)Nc1cccc(-c2nnc(-c3cccc(NC(=O)CC)c3)o2)c1	Pf growth 48h 5.2µM, Pf growth 96h 1.2µM
CC1CCN(c2oc(-c3cccc4ccccc34)nc2C#N)CC1	none
COc1cc2c(cc1NC(=O)C(C)OC(=O)c1ccc(S(=O)(=O)Nc3ccccc3Cl)cc1)oc1ccccc12 (stereo unspecified)	CHX counter 24.1, Pf growth 48h inconclusive, Pf growth 96h 5.22µM, Shiga toxin inh 31.3
Cc1ccc(C2C(N)C(=O)N2c2ccc(C)cc2)cc1 (stereo unspecified)	Pf growth 96h inconclusive
CCCN=C(C)C1=C(O)c2ccccc2C1=O	CHX counter 107, Shiga toxin inh 84
COc1cc(/C=C/C(=O)OCC(=O)NC(=O)NC(C)C)cc(S(=O)(=O)N2CCc3ccccc32)c1OC	none
O=C(/C=C/c1ccco1)Nc1ccc2c(c1)OCO2	CHX counter 38.3, Shiga toxin inh 113.3 (no result: NS1 function inh)
CCC1(OC(=O)CN)C(=O)OCc2c1cc1n(c2=O)Cc2cc3ccccc3nc2-1 (stereo unspecified)	Pf growth 48h 1.65µM, Pf growth 96h 0.928µM
COc1cc(CNc2ccccc2)c([N+](=O)[O-])cc1OC	Pf growth 48h 13µM, FBPA Giardia inh inconclusive (no result: Shiga toxin inh)
Cc1ccc(-n2c(SCC(=O)N3CC(=O)Nc4ccccc43)nc3ccccc3c2=O)cc1C	Pf growth 48h 10.4µM, Pf growth 96h 8.28µM, NS1 function inh inconclusive
CCCCCCCC(=O)Oc1ccc(C(=O)Nc2cc(C)on2)cc1	none
CCOC(=O)c1ccc(NC(=O)CSc2nc3ncccc3[nH]2)cc1	CHX counter 23, Pf growth 96h inconclusive, Shiga toxin inh 16
CNC(=S)Nc1ccc(OC(F)(F)F)cc1	none (no result: NS1 function inh)
CCc1ccc(C(=O)NNc2ccc(Cl)cc2)cc1	CHX counter 48, Shiga toxin inh 59
CCOc1ccc(C(=O)Nc2cccc([N+](=O)[O-])c2)cc1Br	CHX counter 20, Pf growth 48h inconclusive, Pf growth 96h inconclusive
COc1ccc(S(=O)(=O)N2CCCCC2)cc1NC(=O)CCNC(=O)c1ccc(Br)cc1	none (no result: CHX counter, FBPA Giardia inh, Shiga toxin inh, NS1 function inh)
CSc1nc(Oc2ccc3ccccc3c2)c2ccccc2n1	Pf growth 48h 10µM, Pf growth 96h inconclusive
COc1ccc(C(=O)N/N=C/C(C)c2ccccc2)cc1OC (stereo unspecified)	none
O=C(NCCN1CCCC1)c1ccc2c(c1)N(Cc1ccc(F)cc1)C(=O)c1ccccc1S2=O (stereo unspecified)	Pf growth 48h 12µM, Pf growth 96h inconclusive
COc1ccc(CCN(C)C(=O)CSc2nnnn2C)cc1OC	Pf growth 96h 10.4µM (no result: NS1 function inh)
CN(Cc1ccccc1)C(=O)c1[nH]cnc1C(=O)NCC(=O)OCc1ccccc1	none
Cc1ccccc1NC(=O)N1c2ccccc2CC1C (stereo unspecified)	none
O=C(Nc1ccc(NC(=S)NC(=O)c2cccs2)cc1)c1ccco1	Pf growth 48h inconclusive
O=C(c1ccco1)c1cn(CC(=O)N2CCCc3ccccc32)c2ccccc12	CHX counter 24.3, Pf growth 48h inconclusive
CCc1ccc(NC(=S)N(CCCN2CCOCC2)Cc2ccccn2)cc1	CHX counter 39, Shiga toxin inh 31
CC(=O)OC1CC(OC(C)=O)[C@]2(C)C(CC(OC(C)=O)[C@@]3(C)C4=CC(=O)OC(c5ccoc5)[C@]4(C)CCC32)C1(C)C (stereo partly specified)	none (no result: CHX counter, Pf growth 48h, Pf growth 96h, Shiga toxin inh, NS1 function inh)
CCOC(=O)c1ccc(S(=O)(=O)N2CC(=O)Nc3ccccc32)cc1	none
CC(C)N(C(=O)Cc1ccccc1[N+](=O)[O-])C(C)C	none
O=C1CC[C@@H](O)CCN1CC[C@H](Sc1ccccc1)c1ccccc1	none
CCCCCCC[N+](CC)(CC)CCCCc1ccc(Cl)cc1	Pf growth 48h 0.47µM, Pf growth 96h 0.47µM (no result: CHX counter, Shiga toxin inh, NS1 function inh)
C=C1C[C@@]23CC4C5[C@@]6(C)C[C@H](O)C[C@@]57C2[C@H](O)[C@@H]1[C@H](O)[C@H]3[C@H]7N4C6	none (no result: CHX counter, Pf growth 48h, Pf growth 96h, Shiga toxin inh, NS1 function inh)
NC(=O)C1=C[C@@H](c2ccc(Br)cc2)C[C@@H](OCCCCO)O1	CHX counter 7.8, FBPA Giardia inh inconclusive
CCOc1ccc2nc(SCC(=O)N(CC(C)C)c3c(N)n(Cc4ccccc4)c(=O)[nH]c3=O)[nH]c2c1	Pf growth 48h inconclusive, Pf growth 96h 12µM (no result: CHX counter, FBPA Giardia inh, Shiga toxin inh, NS1 function inh)
Fc1ccccc1C1c2cccn2CCN1C(=S)Nc1cccc(Br)c1 (stereo unspecified)	Pf growth 48h 9.28µM (no result: NS1 function inh)
CC(CCC#N)[N+](=O)[O-] (stereo unspecified)	none (no result: CHX counter, Pf growth 48h, Pf growth 96h, Shiga toxin inh, NS1 function inh)
Cc1ncoc1C(=O)Nc1nccs1	none
O=C(Cc1ccccc1[N+](=O)[O-])NCc1ccc(Cl)cc1Cl	CHX counter 44, Shiga toxin inh 87
Nc1ncnc2nc(N3CCN(CCO)CC3)[nH]c12	none (no result: CHX counter, Pf growth 48h, Pf growth 96h, FBPA Giardia inh, Shiga toxin inh)
COc1ccccc1C(C#N)N1N=C(C)CC1c1ccccc1 (stereo unspecified)	none
CC(=O)Nc1ccc(S(=O)(=O)NC2CCCCCC2)cc1	none
CC(=O)c1nc2ccccc2n1S(=O)(=O)c1ccc(Cl)cc1	Pf growth 96h 12µM
Cc1ccc(NCc2ccccc2O)c(C)c1	CHX counter 20, Shiga toxin inh 48 (no result: NS1 function inh)
S=C(NC1CCCCC1)N1CCOCCOCCN(C(=S)NC2CCCCC2)CCOCCOCC1	Pf growth 48h inconclusive, Pf growth 96h 10.4µM
COC(=O)[C@@H]1[C@@H]2C[C@H]3c4[nH]c5ccccc5c4CCN3C[C@@H]2CC[C@@H]1OS(=O)(=O)O	none (no result: CHX counter, Pf growth 48h, Pf growth 96h, FBPA Giardia inh, Shiga toxin inh)
Cc1ccccc1-c1nc2ccccc2[nH]1	CHX counter 46, Shiga toxin inh 95
N#Cc1cccc(C(c2nnnn2C2CCCC2)N2CCC(Cc3ccccc3)CC2)c1 (stereo unspecified)	Pf growth 48h 5.22µM
